# “And” between values parts separate entries of the source, which are not always exact repeats. Identical values can stand only once. A number with no mark means an inactive call. Results filed as inconclusive are left out. The source made the active and inactive calls. Unless noted, the call rests on the fitted dose curve; in most records, active means well fitted curve in the direction sought with a large enough effect; inconclusive means small, poorly fitted or top-dose-only effect, or another doubt; inactive means no such curve, though single readings can be large; an effect the other way counts as inactive or inconclusive. *1 amine or outer side, *2 acyl side, *3 side chain or, on linkers, in order; H or OH if unused. Where a SMILES comes first, the peptide text is derived from it. Bridges are numbered along the chain shown (N, C = ends). Roman numbers before positions name the chains, in order. [ ]: non-standard residue; d: D form. ξ: configuration not given here. Actinocin(9to1) = Cc1c2oc3c(C)ccc(C(=O)[*:1])c3nc-2c(C(=O)[*:2])c(N)c1=O; ξNMeV = CNC(C(=O)O)C(C)C; ξV = CC(C)C(N)C(=O)O; Sar = CNCC(=O)O
# Assays:
# [1] = molecular target: Arylsulfatase A (Homo sapiens) (UniProt P15289); assay: qHTS screen for enhancers of Arylsulfatase A (ASA1): LOPAC Validation Assay (AID 720538); conditions: ASA enzyme activity, LOPAC qHTS enhancer assay; series mostly up to 57.5 µM; further: 0% is about no effect
# Chain of Arylsulfatase A (Homo sapiens) (P15289 whole entry, looked up): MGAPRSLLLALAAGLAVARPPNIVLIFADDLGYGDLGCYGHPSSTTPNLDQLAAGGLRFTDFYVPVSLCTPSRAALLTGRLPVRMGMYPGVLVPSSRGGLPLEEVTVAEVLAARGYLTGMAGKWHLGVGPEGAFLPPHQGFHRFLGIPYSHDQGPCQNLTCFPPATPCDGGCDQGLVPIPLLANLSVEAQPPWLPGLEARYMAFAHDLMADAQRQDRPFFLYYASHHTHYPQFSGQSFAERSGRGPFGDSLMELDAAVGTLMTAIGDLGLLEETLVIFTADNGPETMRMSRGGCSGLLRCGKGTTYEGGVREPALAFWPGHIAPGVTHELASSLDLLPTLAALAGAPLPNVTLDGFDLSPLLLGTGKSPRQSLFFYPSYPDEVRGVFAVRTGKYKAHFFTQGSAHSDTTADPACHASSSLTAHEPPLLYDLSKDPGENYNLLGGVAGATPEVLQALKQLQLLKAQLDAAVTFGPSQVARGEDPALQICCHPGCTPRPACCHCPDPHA
# In short: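 First, ASA-I179S fibroblasts from an MLD patient adhered for 6 hrs. Next, compounds were added for 48h. Then pNCS substrate (0.5mM final) with lysis buffer reacted 14h at room temperature before NaOH stop and fluorescence measurement.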
# [2] = qHTS for compounds that reverse cellular toxicity of Amyloid beta (A-beta) peptide in yeast: LOPAC Validation Assay (AID 720559); conditions: yeast expressing A-beta; series mostly up to 46.1 µM;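 further: plate controls were DMSO for no effect and equimolar ferric chloride plus clioquinol rescue for full effect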
# In short: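 Activity is expressed relative to DMSO and an equimolar ferric chloride/clioquinol mix. Compounds were pinned into medium with A-beta-expressing yeast, grown 48 hr at 30 C, then read by absorbance at 600 nm.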
# [3] = qHTS for Activators of Parkin Expression: LOPAC Validation Assay (NLuc Reporter) (AID 720572;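 further: 0% = DMSO and 100% = positive control compound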); conditions: Parkin promoter NanoLuc reporter cells, luminescence, percent of positive control, DMSO as zero; series mostly up to 46.1 µM
# In short: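 Parkin promoter-driven FLuc/NLuc neuronal reporter cells; 24 h plating, 7-pt dose response, 24 h at 37 C/5% CO2; FLuc then NanoLuc reagent, 10 min each, luminescence; DMSO/positive control normalized.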
# [4] = molecular target: T1, Hexokinase-4 (Homo sapiens) + Glucokinase regulatory protein (Homo sapiens) (UniProt P35557+Q14397); assay: qHTS assay for inhibitors of recombinant human GCK-GKRP interaction: ADP-Glo assay (AID 743206); conditions: ADP-Glo luminescence, 60 min, 0% = vehicle-only wells with enzyme present; series mostly up to 76.9 µM;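 further: plate controls were DMSO plus enzyme for no effect and no enzyme for full effect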
# T1 sequence (P35557 whole entry, looked up): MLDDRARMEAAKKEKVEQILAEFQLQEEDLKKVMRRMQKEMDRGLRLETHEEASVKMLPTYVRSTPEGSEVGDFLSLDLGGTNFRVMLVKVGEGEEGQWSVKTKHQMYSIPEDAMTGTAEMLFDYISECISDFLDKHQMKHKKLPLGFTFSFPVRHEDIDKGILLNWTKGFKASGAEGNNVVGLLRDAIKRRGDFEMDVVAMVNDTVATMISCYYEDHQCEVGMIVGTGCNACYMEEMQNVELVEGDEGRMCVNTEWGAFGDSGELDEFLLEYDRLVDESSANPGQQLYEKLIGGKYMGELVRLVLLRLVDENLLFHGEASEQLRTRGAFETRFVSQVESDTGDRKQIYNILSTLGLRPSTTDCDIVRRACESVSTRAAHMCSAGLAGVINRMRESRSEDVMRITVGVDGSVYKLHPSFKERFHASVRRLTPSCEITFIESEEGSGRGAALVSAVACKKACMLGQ
# T1 sequence (Q14397 whole entry, looked up): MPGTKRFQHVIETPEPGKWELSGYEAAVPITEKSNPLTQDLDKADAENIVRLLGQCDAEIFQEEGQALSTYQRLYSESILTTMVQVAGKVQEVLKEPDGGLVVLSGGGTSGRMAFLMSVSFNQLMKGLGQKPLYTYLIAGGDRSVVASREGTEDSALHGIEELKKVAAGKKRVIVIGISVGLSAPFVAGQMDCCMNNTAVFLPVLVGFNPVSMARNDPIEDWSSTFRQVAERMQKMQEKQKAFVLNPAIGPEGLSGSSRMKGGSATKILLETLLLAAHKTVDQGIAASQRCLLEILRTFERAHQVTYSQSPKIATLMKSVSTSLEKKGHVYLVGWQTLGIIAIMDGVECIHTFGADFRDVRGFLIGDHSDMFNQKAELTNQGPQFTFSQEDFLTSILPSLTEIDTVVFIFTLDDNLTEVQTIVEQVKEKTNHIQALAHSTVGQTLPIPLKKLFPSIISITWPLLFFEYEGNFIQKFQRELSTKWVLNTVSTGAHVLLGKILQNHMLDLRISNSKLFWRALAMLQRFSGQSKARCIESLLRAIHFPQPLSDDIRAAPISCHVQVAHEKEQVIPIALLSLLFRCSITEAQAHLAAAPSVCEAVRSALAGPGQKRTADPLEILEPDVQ
# In short: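 GST-GCK and FLAG-GKRP (15 nM each in the dispensed mix, with 2 uM S6P) react with 0.4 mM ATP and 5 mM glucose (final) in Hepes pH 7.6 for 60 min at room temperature. ADP is measured by ADP-Glo luminescence.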
# [5] = molecular target: T1, Hexokinase-4 (Homo sapiens) + Glucokinase regulatory protein (Homo sapiens); assay: qHTS assay for inhibitors of recombinant human GCK-GKRP interaction: HTRF assay (AID 743207); conditions: recombinant GCK-GKRP HTRF binding, 60 min, with sorbitol-6-phosphate; series mostly up to 57.5 µM;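 further: 0% = DMSO with GCK present and -100% = DMSO wells lacking GCK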
# In short: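 Steps: dispense GCK–GKRP complex (5 nM each, GST- and FLAG-tagged) with 2 uM S6P; pin in compounds; add XL665/Eu-cryptate-labelled antibodies; incubate 60 min at room temperature; read time-resolved FRET at 665 and 615 nm.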
# [6] = qHTS Assay for Identifying Gametocytocidal Compounds (AID 743244); further: potency means the concentration at half of the fitted maximal effect;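 on max response: on the % scale 0 is the no-effect control and ±100 the full control effect; actives lower the fluorescent signal which means gametocytes are killed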; conditions: P. falciparum 3D7 stage III-V gametocytes, alamarBlue, 72 h; max response: hits give low values
# In short: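 Stage III-V P. falciparum 3D7 gametocytes, 20,000 per well, were exposed to compounds for 72 h at 37C, 5% CO2. AlamarBlue was then added for 24 h and viability was read as fluorescence at Ex 525/Em 598 nm.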
# [7] = qHTS for small molecule inhibitors of Yes1 kinase: Counter Assay (AID 686950); conditions: series mostly up to 76.9 µM;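 further: no kinase present so only ADP-Glo detection of a fixed ADP amount is tested; luminescence from ADP-Glo reporting ADP in a fixed ATP and ADP mixture; 0% = DMSO wells with ATP plus ADP and -100% = ATP-only wells without ADP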
# In short: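 Luminescence read-out from ADP-Glo quantifies a fixed ADP amount (0.02 mM ADP with 0.08 mM ATP) after 60 min at room temperature; signal is normalized between DMSO wells with ATP/ADP and with 0.1 mM ATP alone.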
# [8] = qHTS assay for small molecule agonists of the antioxidant response element (ARE) signaling pathway measured by Nrf2-dependant transcriptional activity (AID 720636; active means well fitted curve in the direction sought with a large enough effect in the repeat runs; an effect the other way counts as inactive or inconclusive; further: % of control where 0% means no effect); conditions: ARE-luc HepG2, Nrf2 luciferase reporter, 16 h; series mostly up to 92.4 µM
# In short: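 Quantitative HTS format in HepG2 cells stably expressing an ARE-luciferase reporter; 16 hr compound treatment at 37 C, luciferase signal detected with ONE-Glo.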
# [9] = qHTS assay for small molecule agonists of the antioxidant response element (ARE) signaling pathway measured by Nrf2-dependant transcriptional activity - cell viability counter screen (AID 720653; active means well fitted curve in the direction sought with a large enough effect in the repeat runs; an effect the other way counts as inactive or inconclusive; further: on the % scale 0 is the no-effect control and ±100 the full control effect); conditions: ARE-bla HepG2 viability, CellTiter-Glo ATP luminescence, 16 h; hits give low values
# In short: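 Cytotoxicity counter screen: intracellular ATP quantified by CellTiter-Glo luminescence in the same ARE-bla HepG2 plates, after 16 h compound exposure and a 2 h beta-lactamase substrate step.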
# [10] = qHTS assay for cell viability of HEK293 cells (AID 743288); conditions: ATP luminescence (CellTiter-Glo), 18 h, hits give low values; further: on the % scale 0 is the no-effect control and ±100 the full control effect; nearly all actives have a fitted effect of over 50% in size
# In short: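 The Tox21 protocol used parental HEK293 cells treated for 18 h at 37 C with compounds delivered by pintool; ATP-coupled luminescence after 30 min at room temperature gave viability.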
smiles,measurement,setting,value
CN1Cc2c(N)cccc2C(c2ccccc2)C1 (stereo not given),outcome,[1],inactive
same,outcome,[2],inactive
same,outcome,[3],inactive
same,outcome,[4],inactive
same,outcome,[5],inactive
same,max response,[6],14.6% and -4.23%
Cc1nnc(C(C)C)n1C1CC2CCC(C1)N2CC[C@H](NC(=O)C1CCC(F)(F)CC1)c1ccccc1 (stereo not given in full),outcome,[7],inactive
same,max response,[6],3.23%
O=C(O)CN(CCN(CC(=O)O)CC(=O)O)CC(=O)O,outcome,[8],inactive
same,max response,[9],14.1% and -8.31%
same,max response,[10],-9.23% and -6.76%
CC1(C)C(C=C(Cl)Cl)C1C(=O)OCc1cccc(Oc2ccccc2)c1 (stereo not given),outcome,[8],inactive
same,max response,[9],-3.1% [middle of 4 runs]
same,max response,[6],-8.09%
same,max response,[10],-9.26% [middle of 4 runs]
Nc1ccn([C@H]2CS[C@@H](CO)O2)c(=O)n1,outcome,[8],inactive
same,max response,[9],4.54%
same,max response,[6],6.99% and 7.67%
same,max response,[10],-4.28%
CC1=CCC(C(C)(C)O)CC1 (stereo not given),outcome,[8],inactive
same,max response,[9],3.37%
same,max response,[6],-0.0478%
same,max response,[10],-13.3%
CC(C)(C)NC(=O)[C@@H]1C[C@@H]2CCCC[C@@H]2CN1C[C@@H](O)[C@H](Cc1ccccc1)NC(=O)[C@H](CC(N)=O)NC(=O)c1ccc2ccccc2n1,max response,[9],-9.17%
same,Potency,[6],10 µM (active)
same,max response,[10],-26%
C[C@@H]1CCN(C(=O)CC#N)C[C@@H]1N(C)c1ncnc2[nH]ccc12,outcome,[7],inactive
same,max response,[6],9.63%
COC(=O)C1=C(C)NC(C)=C(C(=O)OCCCN2CCC(c3ccccc3)(c3ccccc3)CC2)[C@H]1c1cccc([N+](=O)[O-])c1,outcome,[7],inactive
same,Potency,[6],14.8 µM (active)
CCCCC(CC)COC(=O)CC(C(=O)OCC(CC)CCCC)S(=O)(=O)O (stereo not given),outcome,[8],inactive
same,max response,[9],-6.73%
same,max response,[6],-7.18% and 8.87%
same,max response,[10],-6.91%
CNC1CCN(C(Cc2cccc(-c3ccncc3)c2)C(=O)c2sc3c(F)ccc(F)c3c2Cl)CC1 (stereo not given),outcome,[7],inactive
same,Potency,[6],9.35 µM (active)
CCC1(O)CC2CN(CCc3c([nH]c4ccccc34)[C@@](C(=O)OC)(c3cc4c(cc3OC)N(C=O)[C@H]3[C@](O)(C(=O)OC)[C@H](OC(C)=O)[C@]5(CC)C=CCN6CC[C@]43[C@@H]65)C2)C1 (stereo not given in full),outcome,[7],inactive
same,max response,[6],-18.4%
"Cc1c2oc3c(C)ccc(C(=O)N[C@@H]4C(=O)NC(C(C)C)C(=O)N5CCC[C@H]5C(=O)N(C)CC(=O)N(C)C(C(C)C)C(=O)O[C@@H]4C)c3nc-2c(C(=O)N[C@@H]2C(=O)NC(C(C)C)C(=O)N3CCC[C@H]3C(=O)N(C)CC(=O)N(C)C(C(C)C)C(=O)O[C@@H]2C)c(N)c1=O (stereo not given in full) (I: T[ξV]P[Sar][ξNMeV] / II: T[ξV]P[Sar][ξNMeV]; ester I:1-I:C, II:1-II:C; linker I:N-II:N via Actinocin(9to1))",outcome,[7],inactive
same,Potency,[6],0.0132 µM (active)
CCCCCCCC(=O)O,outcome,[8],inactive
same,max response,[9],3.78% and 1.59%
same,max response,[6],10%
same,max response,[10],-4.48% and -6.78%
CC(O)CO (stereo not given),outcome,[8],inactive
same,max response,[9],-5.98% and -4.66%
same,max response,[6],5.22%
same,max response,[10],4.22% and 2.43%
CC[C@@H](C(=O)O)C1CC[C@H](C)C([C@@H](C)[C@H](O)[C@H](C)C(=O)[C@H](CC)C2O[C@]3(C=C[C@@H](O)[C@]4(CC[C@@](C)(C5CC[C@](O)(CC)[C@H](C)O5)O4)O3)[C@H](C)C[C@@H]2C)O1 (stereo not given in full),outcome,[7],inactive
O=c1cc(C2=CC=CC3Sc4ccccc4SC23)oc(N2CCOCC2)c1 (stereo not given),outcome,[7],inactive
same,max response,[6],-19.3%
CN(NC(=O)CC(=O)NN(C)C(=S)c1ccccc1)C(=S)c1ccccc1,outcome,[7],inactive
O=C(O)CC/C=C\CC[C@H]1[C@@H](N2CCCCC2)[C@@H](O)C[C@@H]1OCc1ccc(-c2ccccc2)cc1,outcome,[7],inactive
same,max response,[6],3.93%
O=C(O)CCC(=O)C(=O)O,outcome,[8],inactive
same,max response,[9],-1.5%
same,max response,[6],11.5%
same,max response,[10],2.53%
CCCCCCCCCCCCCCCCCCOP(=O)([O-])OC1CC[N+](C)(C)CC1,outcome,[7],inactive
same,max response,[6],13.1%
NC(=O)Nc1cc(-c2ccc(CN3CCOCC3)c(F)c2)sc1C(=O)N[C@H]1CCCNC1,outcome,[7],inactive
same,Potency,[6],18.7 µM (active)
CCOc1cc2ncc(C#N)c(Nc3ccc(OCc4ccccn4)c(Cl)c3)c2cc1NC(=O)/C=C/CN(C)C,outcome,[7],inactive
same,Potency,[6],23.5 µM (active)
C[C@H]1C[C@H]2[C@@H]3CCC4=CC(=O)C=C[C@]4(C)[C@@]3(F)[C@@H](O)C[C@]2(C)[C@@]1(O)C(=O)CO,outcome,[8],inactive
same,max response,[9],-19.2%
same,max response,[6],-4.91%
same,max response,[10],-14.2%
CCC1(Cc2ccc(N)cc2)CCC(=O)NC1=O (stereo not given),outcome,[7],inactive
same,max response,[6],9.55%
CC(C)=O,outcome,[8],inactive
same,max response,[9],-3.47%
same,max response,[6],-8.02%
same,max response,[10],-4.51%
O=S(=O)(O)O,outcome,[8],inactive
same,max response,[9],-6.94% and 4.69%
same,max response,[6],-4.98%
same,max response,[10],9.97% and -5.38%
IC(I)I,outcome,[8],inactive
same,max response,[9],1.96% and -3.08%
same,max response,[6],8.07%
same,max response,[10],-1.78% and -16.4%
CC(NC(=O)Cc1cc(F)cc(F)c1)C(=O)NC(C(=O)OC(C)(C)C)c1ccccc1 (stereo not given),outcome,[7],inactive
same,max response,[6],8.47%
CCCCC/C=C\C/C=C\CCCCCCCC(=O)O,outcome,[8],inactive
same,max response,[9],-8.45% and -16.5%
same,max response,[6],0.52%
same,max response,[10],-9.3% and -9.38%
O=CCCCC=O,outcome,[8],inactive
same,max response,[9],-17.7%
same,max response,[6],-1.12%
CCOC(C)=O,outcome,[8],inactive
same,max response,[9],1.62%
same,max response,[6],12.9%
same,max response,[10],2.28%
CCCCCCCC/C=C\CCCCCCCC(=O)O,outcome,[8],inactive
same,max response,[9],-10.5% and 3.78%
same,max response,[6],5.58%
same,max response,[10],-8.54% and -13.9%
Cc1ccccc1,outcome,[8],inactive
same,max response,[9],6.91% and 8.68%
same,max response,[6],2.65%
same,max response,[10],1.99% and 6.48%
CC1=C2[C@@H]([C@H](C)CC[C@H]2/C=C(\C)C(=O)O)[C@H](O)C1,outcome,[8],inactive
same,max response,[9],-8.96%
same,max response,[10],-12%
CC1=C(/C=C/C(C)=C/C=C/C(C)=C/CO)C(C)(C)CCC1,max response,[9],-15.5% and 5.78%
same,max response,[10],-9.33% and -12.3%
CCOc1ccc2c(c1)C(C)=CC(C)(C)N2,max response,[9],-1.53% and -25.3%
same,max response,[10],-17.1% and -27.7%

# From PubChem BioAssay (NCATS)
